The results in this text go back to ChEMBL document CHEMBL1961873, “Compounds: GSK PKIS; Assays: Nanosyn kinase panel” (2012).

The structures appear in SMILES notation.

Assay [1] addresses T1, Ephrin type-B receptor 2 (Homo sapiens) (UniProt P29323).
T1 sequence (whole entry): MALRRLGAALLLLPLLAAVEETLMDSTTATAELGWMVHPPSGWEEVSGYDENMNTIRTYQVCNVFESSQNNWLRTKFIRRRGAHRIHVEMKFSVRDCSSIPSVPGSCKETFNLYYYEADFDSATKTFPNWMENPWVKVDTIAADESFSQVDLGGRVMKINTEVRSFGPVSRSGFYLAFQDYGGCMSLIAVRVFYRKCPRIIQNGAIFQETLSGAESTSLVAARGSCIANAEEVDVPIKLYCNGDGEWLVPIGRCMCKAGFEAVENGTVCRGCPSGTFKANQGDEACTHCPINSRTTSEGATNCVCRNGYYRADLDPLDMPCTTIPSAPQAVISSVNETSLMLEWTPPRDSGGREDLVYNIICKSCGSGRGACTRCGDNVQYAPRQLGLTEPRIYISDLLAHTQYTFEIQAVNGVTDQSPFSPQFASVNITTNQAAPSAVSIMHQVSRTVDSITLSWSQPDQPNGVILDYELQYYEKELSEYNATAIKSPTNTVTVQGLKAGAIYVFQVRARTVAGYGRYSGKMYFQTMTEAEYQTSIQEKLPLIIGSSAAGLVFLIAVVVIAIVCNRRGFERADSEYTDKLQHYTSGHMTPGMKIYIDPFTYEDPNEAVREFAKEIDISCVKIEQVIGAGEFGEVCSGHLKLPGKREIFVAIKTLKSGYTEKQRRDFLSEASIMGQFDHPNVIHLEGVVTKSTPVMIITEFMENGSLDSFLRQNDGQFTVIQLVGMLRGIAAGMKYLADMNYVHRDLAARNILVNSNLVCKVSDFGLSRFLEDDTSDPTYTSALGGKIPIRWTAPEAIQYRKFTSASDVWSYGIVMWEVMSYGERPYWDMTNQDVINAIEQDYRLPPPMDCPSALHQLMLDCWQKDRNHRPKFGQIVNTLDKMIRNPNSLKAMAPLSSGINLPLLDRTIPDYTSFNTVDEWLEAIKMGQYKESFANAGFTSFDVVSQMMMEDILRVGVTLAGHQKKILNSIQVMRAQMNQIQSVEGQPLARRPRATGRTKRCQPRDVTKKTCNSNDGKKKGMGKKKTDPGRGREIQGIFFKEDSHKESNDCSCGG
The conditions noted are these: at 1 µM.

Assay [2] has as its target T2, Ephrin type-B receptor 3 (Homo sapiens) (UniProt P54753).
T2 sequence (whole entry): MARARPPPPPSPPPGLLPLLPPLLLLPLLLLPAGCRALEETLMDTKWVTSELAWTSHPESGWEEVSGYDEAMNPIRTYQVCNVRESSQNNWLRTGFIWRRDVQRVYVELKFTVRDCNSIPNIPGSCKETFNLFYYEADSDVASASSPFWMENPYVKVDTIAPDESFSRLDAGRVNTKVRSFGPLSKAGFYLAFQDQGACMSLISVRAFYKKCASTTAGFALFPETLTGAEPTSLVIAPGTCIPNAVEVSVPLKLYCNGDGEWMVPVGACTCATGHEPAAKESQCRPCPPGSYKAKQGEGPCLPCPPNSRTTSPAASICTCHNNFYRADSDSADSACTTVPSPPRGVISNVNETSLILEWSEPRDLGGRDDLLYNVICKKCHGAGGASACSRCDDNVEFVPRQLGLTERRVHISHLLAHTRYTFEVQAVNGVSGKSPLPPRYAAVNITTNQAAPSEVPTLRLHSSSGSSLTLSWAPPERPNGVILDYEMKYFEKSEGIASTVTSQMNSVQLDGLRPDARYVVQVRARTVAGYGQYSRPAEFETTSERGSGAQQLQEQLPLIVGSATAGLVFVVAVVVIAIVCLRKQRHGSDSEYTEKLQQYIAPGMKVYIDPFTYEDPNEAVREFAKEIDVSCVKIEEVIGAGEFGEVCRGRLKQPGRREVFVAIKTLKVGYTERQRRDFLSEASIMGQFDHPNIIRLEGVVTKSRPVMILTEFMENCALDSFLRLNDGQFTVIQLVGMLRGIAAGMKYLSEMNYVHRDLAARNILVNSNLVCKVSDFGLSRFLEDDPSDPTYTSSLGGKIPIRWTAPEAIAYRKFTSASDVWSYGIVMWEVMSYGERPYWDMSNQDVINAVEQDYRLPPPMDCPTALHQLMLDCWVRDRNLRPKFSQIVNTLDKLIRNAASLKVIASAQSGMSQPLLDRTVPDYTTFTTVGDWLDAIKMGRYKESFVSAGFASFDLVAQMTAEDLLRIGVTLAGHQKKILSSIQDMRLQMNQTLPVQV
To be noted: at 0.1 µM.

The target in assay [3] is T2, Ephrin type-B receptor 3 (Homo sapiens). The conditions noted are these: at 1 µM.
The target in assay [4] is T3, Ephrin type-B receptor 4 (Homo sapiens) (UniProt P54760).
T3 sequence (whole entry): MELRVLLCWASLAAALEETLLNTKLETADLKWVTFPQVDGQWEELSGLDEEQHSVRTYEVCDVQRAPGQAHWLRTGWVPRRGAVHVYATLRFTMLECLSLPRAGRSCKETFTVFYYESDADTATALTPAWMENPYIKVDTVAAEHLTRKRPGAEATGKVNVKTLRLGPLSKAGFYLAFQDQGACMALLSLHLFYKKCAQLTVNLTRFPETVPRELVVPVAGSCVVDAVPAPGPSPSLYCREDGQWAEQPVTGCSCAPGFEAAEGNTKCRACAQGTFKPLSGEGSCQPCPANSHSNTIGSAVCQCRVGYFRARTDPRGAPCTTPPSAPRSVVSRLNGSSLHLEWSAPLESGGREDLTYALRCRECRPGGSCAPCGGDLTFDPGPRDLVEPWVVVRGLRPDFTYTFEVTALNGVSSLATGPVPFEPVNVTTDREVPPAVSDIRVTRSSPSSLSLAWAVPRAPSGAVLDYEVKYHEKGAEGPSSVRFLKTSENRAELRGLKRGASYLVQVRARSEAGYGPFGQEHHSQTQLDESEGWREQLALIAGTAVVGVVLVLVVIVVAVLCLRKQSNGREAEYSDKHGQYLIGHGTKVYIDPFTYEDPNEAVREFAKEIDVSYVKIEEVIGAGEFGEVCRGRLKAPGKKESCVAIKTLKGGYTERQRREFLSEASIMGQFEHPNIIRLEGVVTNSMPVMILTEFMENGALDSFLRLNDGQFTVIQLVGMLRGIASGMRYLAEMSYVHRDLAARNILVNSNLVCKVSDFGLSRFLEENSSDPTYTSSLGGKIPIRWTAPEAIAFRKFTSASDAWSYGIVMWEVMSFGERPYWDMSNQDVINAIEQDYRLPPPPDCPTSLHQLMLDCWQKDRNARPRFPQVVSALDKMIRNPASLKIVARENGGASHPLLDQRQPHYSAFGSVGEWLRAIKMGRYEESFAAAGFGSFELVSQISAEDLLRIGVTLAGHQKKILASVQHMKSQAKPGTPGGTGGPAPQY
The conditions noted are these: at 0.1 µM.

In assay [5] the target is T3, Ephrin type-B receptor 4 (Homo sapiens). The conditions noted are these: at 1 µM.
Assay [6] has as its target Receptor tyrosine-protein kinase erbB-2 (Homo sapiens) (UniProt P04626). The conditions noted are these: at 0.1 µM.
Assay [7] has the same target. The conditions noted are these: at 1 µM.
The target of assay [8] is Receptor tyrosine-protein kinase erbB-4 (Homo sapiens) (UniProt Q15303). The conditions noted are these: at 0.1 µM.
Chain of Receptor tyrosine-protein kinase erbB-4 (Homo sapiens) (Q15303 whole entry): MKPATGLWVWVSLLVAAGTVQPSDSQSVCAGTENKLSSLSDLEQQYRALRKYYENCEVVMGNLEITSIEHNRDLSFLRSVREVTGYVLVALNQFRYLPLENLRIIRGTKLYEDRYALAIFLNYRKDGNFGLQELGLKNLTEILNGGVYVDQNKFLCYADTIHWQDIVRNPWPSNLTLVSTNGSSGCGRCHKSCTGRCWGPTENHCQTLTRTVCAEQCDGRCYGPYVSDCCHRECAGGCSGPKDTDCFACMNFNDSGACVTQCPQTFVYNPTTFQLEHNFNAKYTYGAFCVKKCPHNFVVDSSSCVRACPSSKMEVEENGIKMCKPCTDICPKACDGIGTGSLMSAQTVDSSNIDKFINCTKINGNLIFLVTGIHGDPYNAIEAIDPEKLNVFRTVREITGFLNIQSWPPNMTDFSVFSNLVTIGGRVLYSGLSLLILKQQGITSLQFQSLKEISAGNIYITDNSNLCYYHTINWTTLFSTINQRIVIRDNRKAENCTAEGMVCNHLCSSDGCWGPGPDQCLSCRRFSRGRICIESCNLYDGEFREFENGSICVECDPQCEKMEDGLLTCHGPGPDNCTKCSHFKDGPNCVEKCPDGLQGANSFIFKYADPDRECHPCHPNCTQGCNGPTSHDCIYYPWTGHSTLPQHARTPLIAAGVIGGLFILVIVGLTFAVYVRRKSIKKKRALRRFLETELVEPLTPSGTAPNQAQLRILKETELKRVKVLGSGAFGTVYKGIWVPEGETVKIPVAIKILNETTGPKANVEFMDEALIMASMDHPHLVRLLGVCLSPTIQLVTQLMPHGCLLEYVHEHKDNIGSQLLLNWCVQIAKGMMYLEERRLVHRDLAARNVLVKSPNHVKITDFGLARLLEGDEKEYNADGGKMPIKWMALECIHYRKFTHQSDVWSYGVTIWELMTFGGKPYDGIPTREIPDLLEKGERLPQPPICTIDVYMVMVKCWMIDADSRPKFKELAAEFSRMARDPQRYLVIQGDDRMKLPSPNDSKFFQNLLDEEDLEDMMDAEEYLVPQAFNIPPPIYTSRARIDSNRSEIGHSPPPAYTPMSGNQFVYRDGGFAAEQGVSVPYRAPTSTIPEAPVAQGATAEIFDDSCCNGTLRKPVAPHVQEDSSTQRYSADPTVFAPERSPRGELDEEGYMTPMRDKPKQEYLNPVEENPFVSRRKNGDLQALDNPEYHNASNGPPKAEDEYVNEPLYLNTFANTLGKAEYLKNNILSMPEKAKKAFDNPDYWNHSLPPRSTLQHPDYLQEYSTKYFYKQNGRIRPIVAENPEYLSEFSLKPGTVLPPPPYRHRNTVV
Assay [9] shares this target. The conditions noted are these: at 1 µM.
Assay [10] concerns the target Tyrosine-protein kinase Fer (Homo sapiens) (UniProt P16591). The conditions noted are these: at 0.1 µM.
Assay [11] shares this target. To be noted: at 1 µM.
The target in assay [12] is Tyrosine-protein kinase Fes/Fps (Homo sapiens) (UniProt P07332). The conditions noted are these: at 0.1 µM.
Assay [13] has the same target. The conditions noted are these: at 1 µM.
The target of assay [14] is Fibroblast growth factor receptor 1 (Homo sapiens) (UniProt P11362). The conditions noted are these: at 0.1 µM.
For assay [15] the target is unchanged. The conditions noted are these: at 1 µM.
Assay [16] addresses Fibroblast growth factor receptor 2 (Homo sapiens) (UniProt P21802). The conditions noted are these: at 0.1 µM.
Assay [17] has the same target. The conditions noted are these: at 1 µM.
The target of assay [18] is Fibroblast growth factor receptor 3 (Homo sapiens) (UniProt P22607). To be noted: at 0.1 µM.
Chain of Fibroblast growth factor receptor 3 (Homo sapiens) (P22607 23-806 limits assumed): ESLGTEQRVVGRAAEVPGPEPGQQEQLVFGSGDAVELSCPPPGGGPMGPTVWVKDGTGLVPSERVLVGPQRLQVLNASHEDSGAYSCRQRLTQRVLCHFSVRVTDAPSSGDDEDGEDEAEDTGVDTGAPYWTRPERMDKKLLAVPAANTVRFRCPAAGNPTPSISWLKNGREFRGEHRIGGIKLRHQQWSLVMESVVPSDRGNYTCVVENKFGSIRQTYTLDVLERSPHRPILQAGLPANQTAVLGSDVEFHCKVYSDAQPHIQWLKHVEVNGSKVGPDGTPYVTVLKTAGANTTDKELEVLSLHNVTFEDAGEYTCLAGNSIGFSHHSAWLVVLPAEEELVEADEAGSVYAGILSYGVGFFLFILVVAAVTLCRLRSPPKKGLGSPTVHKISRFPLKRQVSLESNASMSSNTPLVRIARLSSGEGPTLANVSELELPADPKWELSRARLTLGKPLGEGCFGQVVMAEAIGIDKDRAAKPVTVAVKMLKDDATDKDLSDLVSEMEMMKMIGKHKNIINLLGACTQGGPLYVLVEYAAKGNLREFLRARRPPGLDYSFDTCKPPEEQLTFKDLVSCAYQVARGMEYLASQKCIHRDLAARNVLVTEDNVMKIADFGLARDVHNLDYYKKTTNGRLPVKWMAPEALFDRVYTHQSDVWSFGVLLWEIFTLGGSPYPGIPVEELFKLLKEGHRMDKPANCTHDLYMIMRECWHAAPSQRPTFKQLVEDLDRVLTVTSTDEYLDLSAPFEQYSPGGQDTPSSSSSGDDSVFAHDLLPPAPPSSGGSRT
Assay [19] shares this target. To be noted: at 1 µM.
Assay [20] addresses Fibroblast growth factor receptor 4 (Homo sapiens) (UniProt P22455). The conditions noted are these: at 0.1 µM.

Chain of Tyrosine-protein kinase Fer (Homo sapiens) (P16591 whole entry, looked up): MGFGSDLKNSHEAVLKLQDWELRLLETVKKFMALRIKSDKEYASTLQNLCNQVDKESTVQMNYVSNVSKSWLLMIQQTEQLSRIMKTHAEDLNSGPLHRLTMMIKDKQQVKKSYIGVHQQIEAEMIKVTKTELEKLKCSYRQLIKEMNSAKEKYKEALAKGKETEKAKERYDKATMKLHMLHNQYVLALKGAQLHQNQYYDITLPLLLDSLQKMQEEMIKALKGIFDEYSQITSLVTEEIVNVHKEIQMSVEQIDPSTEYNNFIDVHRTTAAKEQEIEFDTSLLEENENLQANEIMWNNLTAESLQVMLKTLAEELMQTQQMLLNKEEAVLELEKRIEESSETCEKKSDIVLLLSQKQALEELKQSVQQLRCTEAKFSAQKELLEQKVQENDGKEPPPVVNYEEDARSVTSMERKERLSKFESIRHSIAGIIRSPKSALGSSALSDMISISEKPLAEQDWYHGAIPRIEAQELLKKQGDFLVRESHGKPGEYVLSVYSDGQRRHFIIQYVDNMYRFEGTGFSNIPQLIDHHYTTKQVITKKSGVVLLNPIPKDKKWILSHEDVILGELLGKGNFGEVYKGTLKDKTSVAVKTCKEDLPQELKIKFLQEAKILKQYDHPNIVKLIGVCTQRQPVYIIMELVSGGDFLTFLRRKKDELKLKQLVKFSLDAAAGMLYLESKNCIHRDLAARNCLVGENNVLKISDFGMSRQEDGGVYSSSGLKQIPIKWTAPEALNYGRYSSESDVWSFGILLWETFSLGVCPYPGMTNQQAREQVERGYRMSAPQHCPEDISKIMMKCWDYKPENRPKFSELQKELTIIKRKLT
Chain of Fibroblast growth factor receptor 2 (Homo sapiens) (P21802 22-821 limits assumed): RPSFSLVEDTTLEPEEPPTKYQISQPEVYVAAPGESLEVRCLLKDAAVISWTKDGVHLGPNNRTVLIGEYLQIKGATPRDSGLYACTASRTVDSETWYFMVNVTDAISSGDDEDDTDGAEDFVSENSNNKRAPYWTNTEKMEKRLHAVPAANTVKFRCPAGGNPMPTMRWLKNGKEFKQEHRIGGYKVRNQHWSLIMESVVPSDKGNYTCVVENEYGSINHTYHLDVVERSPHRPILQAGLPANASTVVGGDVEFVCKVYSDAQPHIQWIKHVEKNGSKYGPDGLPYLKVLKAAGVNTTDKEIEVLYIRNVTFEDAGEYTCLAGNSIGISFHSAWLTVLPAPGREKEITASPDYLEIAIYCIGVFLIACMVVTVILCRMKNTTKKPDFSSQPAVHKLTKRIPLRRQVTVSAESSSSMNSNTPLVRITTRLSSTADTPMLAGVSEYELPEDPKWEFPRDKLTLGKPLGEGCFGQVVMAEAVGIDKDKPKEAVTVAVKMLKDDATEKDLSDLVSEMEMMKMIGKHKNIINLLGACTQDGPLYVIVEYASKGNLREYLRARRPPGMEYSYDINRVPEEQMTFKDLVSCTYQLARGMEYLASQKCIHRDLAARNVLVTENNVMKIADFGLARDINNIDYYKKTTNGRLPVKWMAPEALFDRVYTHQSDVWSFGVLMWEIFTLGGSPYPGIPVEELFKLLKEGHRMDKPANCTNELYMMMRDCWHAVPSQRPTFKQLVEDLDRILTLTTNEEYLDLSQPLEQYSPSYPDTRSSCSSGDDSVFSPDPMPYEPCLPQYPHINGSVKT
Chain of Receptor tyrosine-protein kinase erbB-2 (Homo sapiens) (P04626 whole entry): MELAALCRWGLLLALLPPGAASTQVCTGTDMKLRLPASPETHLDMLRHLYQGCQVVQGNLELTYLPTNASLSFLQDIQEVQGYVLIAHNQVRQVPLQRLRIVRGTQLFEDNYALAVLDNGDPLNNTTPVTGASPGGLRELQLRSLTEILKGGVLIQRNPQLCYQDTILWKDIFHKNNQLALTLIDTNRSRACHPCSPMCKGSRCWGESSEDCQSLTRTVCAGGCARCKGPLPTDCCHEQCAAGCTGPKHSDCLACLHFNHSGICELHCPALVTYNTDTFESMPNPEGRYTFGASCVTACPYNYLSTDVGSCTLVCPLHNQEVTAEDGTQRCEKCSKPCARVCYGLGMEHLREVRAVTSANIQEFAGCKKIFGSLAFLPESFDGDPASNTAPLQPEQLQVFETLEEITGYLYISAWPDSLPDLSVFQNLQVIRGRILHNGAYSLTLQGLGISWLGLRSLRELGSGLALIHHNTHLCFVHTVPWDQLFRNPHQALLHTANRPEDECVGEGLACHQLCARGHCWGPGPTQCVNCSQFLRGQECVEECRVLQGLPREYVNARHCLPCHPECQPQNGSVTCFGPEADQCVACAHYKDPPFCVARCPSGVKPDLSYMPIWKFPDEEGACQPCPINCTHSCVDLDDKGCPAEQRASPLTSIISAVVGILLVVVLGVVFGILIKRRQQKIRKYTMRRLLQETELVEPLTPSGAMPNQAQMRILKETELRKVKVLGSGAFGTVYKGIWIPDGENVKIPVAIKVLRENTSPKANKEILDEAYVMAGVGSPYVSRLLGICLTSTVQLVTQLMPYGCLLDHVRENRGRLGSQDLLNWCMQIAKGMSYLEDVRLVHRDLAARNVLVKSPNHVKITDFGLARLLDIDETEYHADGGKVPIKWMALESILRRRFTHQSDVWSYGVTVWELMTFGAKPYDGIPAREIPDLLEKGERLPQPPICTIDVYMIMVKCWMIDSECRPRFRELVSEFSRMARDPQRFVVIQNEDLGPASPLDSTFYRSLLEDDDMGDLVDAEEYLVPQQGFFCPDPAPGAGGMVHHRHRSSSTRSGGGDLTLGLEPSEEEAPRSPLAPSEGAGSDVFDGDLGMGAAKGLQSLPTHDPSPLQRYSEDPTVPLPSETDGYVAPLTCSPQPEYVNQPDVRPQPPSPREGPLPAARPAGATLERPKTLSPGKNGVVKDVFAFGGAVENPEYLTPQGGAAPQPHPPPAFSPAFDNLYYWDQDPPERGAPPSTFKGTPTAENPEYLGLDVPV

Take `Fc1cccc(COc2ccc(Nc3ncnc4cc(-c5ccc[nH]5)sc34)cc2Cl)c1`: the inhibition in assay [1] is 6.05%; in assay [2], 0.75%; in assay [3], -2.49%; in [4], -1.44%; in [5] it was -2.14%; in [6] it was 0.71%. Moreover, the inhibition in assay [7] worked out at 15.2%; in assay [8], 36.5%; in assay [9] it was 68.5%; in assay [10] it was 1.94%; in assay [11], 2.81%; in assay [12], 1.96%. Moreover, the inhibition in assay [13] was 1.5%; in assay [14] it was -1.92%; in assay [15] it was 4.48%; in [16] it was -1.83%; in assay [17], 0.05%; in assay [18], -1%.
Regarding `COc1ccccc1Nc1ncc(-c2ccccc2)o1`, the inhibition came to 10.8% in assay [1]; 2.82% in assay [2]; 3.43% in assay [3]; 1.6% in [4]; 5.33% in assay [5]; 0.38% in [6]. In addition, the inhibition in assay [7] came to 6.93%; in [8] it was 8.18%; in [9] it was 15.7%; in [10] it was 4.02%; in [11], 11.2%; in assay [12] it was 4.25%. Further, the inhibition was determined as 3.85% in assay [13]; 8.72% in assay [14]; 5.99% in assay [15]; 6.35% in assay [16]; 13.7% in assay [17]; 6.19% in assay [18]. Besides, the inhibition in assay [19] is 13.1%; in assay [20], -2.79%.
Take `CCn1c(-c2nonc2N)nc2c(C#CC(C)(C)O)nc(CN3CCCC3)cc21`: the inhibition in assay [1] was -4.07%; in assay [2], 2.42%; in assay [3], -2.06%; in assay [4], 1.15%; in assay [5], 0.96%; in assay [6], -1.45%. Also, the inhibition in [7] was -6.25%; in assay [8] it was 3.95%; in assay [9], -0.29%; in [10] it was -1.64%; in assay [11], 0.06%; in [12], -1.26%. Also, the inhibition in assay [13] is -0.58%; in assay [14], -3.25%; in assay [15], -2.63%; in assay [16], -0.04%; in assay [17], 0.42%; in [18], -2.14%. Moreover, the inhibition is -0.76% in [19] and -0.75% in assay [20].
Take `N#Cc1c(NC(=O)c2cccc3ccccc23)sc2c1CCCC2`: the inhibition in [1] is 6.91%; in [2], 5.39%; in [3], 3.56%; in [4] it was 3.79%; in [5], 3.28%; in assay [6], 1.65%. Besides, the inhibition in assay [7] is -0.24%; in assay [8], 6.37%; in [9], 8.55%; in [10] it was 2.88%; in assay [11], 1.93%; in [12], 2.2%. Moreover, the inhibition in assay [13] was 2.36%; in assay [14], 0.22%; in [15] it was 2.06%; in assay [16], 1.68%; in assay [17] it was 4.84%; in assay [18], 5.84%. Besides, the inhibition is 4.55% in assay [19] and -2.84% in [20].

What is called inhibition is the change of the read-out against control, counted positive when it falls.
